Screen size: about 360,000 compounds; about 9,100 (2.5%) were called active. Inconclusive results (about 4%) are left out. This excerpt belongs to a sample that is enriched for actives. Unmarked numbers belong to inactive results. Rule as the data show it: active = max response below about -50%; inconclusive = no clear call, values can overlap the other calls; inactive = above that.
Target: D(3) dopamine receptor (Homo sapiens) (UniProt P35462)
Assay: qHTS of D3 Dopamine Receptor Antagonist: qHTS
Conditions: D3R cells, DiscoveRx beta-arrestin luminescence, antagonist mode; hits give low values
Procedure, shortened: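 Cells plated overnight at 1500 cells/well, then exposed to library compounds with dopamine controls for 90 minutes at 37 degrees C. DiscoveRx reagent added for 30–60 minutes at room temperature; luminescence read, quantitative HTS format.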
% is scaled to controls: 0 for no effect and ±100 for the full control effect.

D(3) dopamine receptor (Homo sapiens), sequence (P35462 whole entry, looked up): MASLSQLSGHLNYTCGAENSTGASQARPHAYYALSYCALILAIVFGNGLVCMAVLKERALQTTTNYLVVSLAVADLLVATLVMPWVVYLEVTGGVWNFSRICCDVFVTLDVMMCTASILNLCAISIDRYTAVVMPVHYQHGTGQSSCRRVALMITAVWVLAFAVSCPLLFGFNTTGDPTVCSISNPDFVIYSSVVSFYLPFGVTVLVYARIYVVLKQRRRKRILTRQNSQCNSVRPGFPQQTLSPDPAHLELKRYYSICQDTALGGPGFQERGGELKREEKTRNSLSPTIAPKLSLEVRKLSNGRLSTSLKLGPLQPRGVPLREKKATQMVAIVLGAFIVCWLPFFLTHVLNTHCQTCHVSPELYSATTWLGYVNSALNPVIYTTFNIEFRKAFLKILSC

Structure (SMILES) | max response, negative = inhibition
COc1ccc(OC)c(C(=O)c2ccc(C(=O)N3CCN(Cc4csc(C)n4)CC3)cc2)c1 | -18%
COc1ccc(Nc2oc(-c3ccccc3Cl)nc2C#N)cc1 | -54.1% (active)
CCCOc1ccc(C2C(C(=O)c3ccc(C)o3)=C(O)C(=O)N2CCCn2ccnc2)cc1 (configuration not stated) | -63.3% (active)
Cc1ccc(C)c(OCC(=O)NNC(=O)C2CCC2)c1 | 1.58%
NS(=O)(=O)c1ccc(CNC(=O)c2cc(S(=O)(=O)N3CCOCC3)ccc2N2CCCC2)cc1 | 0%
Cc1ccc(NC(=O)CCC(=O)N/N=C/c2ccco2)c(C)c1 | 16.8%
CC(C)(C)Cc1c(C2CCCCC2)nc2ccc(Br)cn12 | 20.9%
COCCNc1nc(N)c([N+](=O)[O-])c(N2CCCCCC2)n1 | 16.7%
CC1=C(C(=O)Nc2cccc(C(=O)NCC(C)c3ccccc3)c2)SCCO1 (configuration not stated) | 104%
CC(=O)Nc1ccc2c3c(ccc([N+](=O)[O-])c13)CC2 | -18.8%
Cc1cc(NC(=O)CCN2CCN(Cc3ccccc3)CC2)ccc1Br | -20.3%
CCOc1ccc2[nH]c(=S)sc2c1 | -53% (active)
Cc1ccc(C(=O)OCC(=O)NCc2ccc3c(c2)OCO3)s1 | 5.99%
COc1ccccc1Cc1c(-c2ccc(Cl)cc2)nc2ccc(Cl)cn12 | 6.17%
CCOC(=O)[C@]12CCC=C1N(Cc1ccco1)C(=O)[C@H](CC(=O)NCc1cccc(C(F)(F)F)c1)C2 | -18.6%
CN(C)C(=O)c1cccc(-c2cnc3c(NC=O)cc(-c4ccc(C(=O)N5CCOCC5)cc4)cn23)c1 | -15.4%
CC(=O)N1Cc2cc(C(=O)NCc3cccc(F)c3)nc(-c3cccc(C4=CCCC4)c3)c2[C@H]1CCO | 4.11%
C[C@H](CO)N1C[C@H](C)[C@@H](CN(C)S(=O)(=O)c2ccc(F)cc2)OCc2cnnn2CCCC1=O | -22.3%
Cc1nc2c(OCc3cccc(Cl)c3)cccn2c1N(C)CC1CC1 | -0.943%
COc1ccc(C(NC(=O)C2CCN(CCCc3ccccc3)CC2)c2cccs2)cc1 (configuration not stated) | -15.9%
CCOC(=O)N1C(=O)C[C@](Sc2ccc(C)cc2)(C(=O)OC)[C@H]1c1ccccc1 | 28.6%
CCC(C)C(CO)NC(=O)/C=C/[C@H]1O[C@@H](n2cnc3c(NC(=O)c4ccccc4)ncnc32)[C@H](O)[C@@H]1O (some centres not stated) | 10.7%
CCNC(=O)C1(C)CCCN(C(=O)c2ccc3ccccc3n2)C1 (configuration not stated) | 0%
COc1cccc(NC(=O)Nc2ccc(F)cc2)c1 | 3.65%
CCOc1ccc(NC(=O)N2CC=C(n3c(=O)[nH]c4ccccc43)CC2)cc1 | -51.2% (active)
CC(C)NC(=O)C1(C)CCCCCN1C(=O)c1ccc(-c2ccccc2)cc1 (configuration not stated) | 15.2%
NC(c1csc(NC(=O)Nc2cccc(C(F)(F)F)c2)n1)C1CCCCC1 (configuration not stated) | 13.3%
